This is an account of results in PubChem BioAssay (NCATS).

What all share (assay): Cytotoxic Profiling of Annotated Libraries Using Quantitative High-Throughput Screening (AID 1296008); note: nearly all actives have a fitted effect of over 60% in size
What all share (settings): Five cell lines viability, CellTiter-Glo ATP luminescence, 48-72 h; max response: stronger effect = lower value

The test system of one test is HaCat. In short, it runs like this: (§1)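 Cells exposed to compounds for 48 or 72 hr at 37 degrees Celsius. Viability read as ATP-coupled luminescence with CellTiter-Glo after 10 min at room temperature.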
In the next test the test system is KB-3-1. In short, it runs like this: as §1
A further test has as its system NIH3T3. Summed up:
as §1

Records with an inconclusive call do not appear. A number with no mark means an inactive call. Active and inactive are the calls of the source. Calls come from the whole dose curve; as a rule, active = well fitted inhibition curve with a large enough effect; inconclusive = small, poorly fitted or top-dose-only effect; inactive = flat fitted curve, though single readings scatter.
% is set by controls: 0 for no effect and ±100 for the full control effect; potency is the fitted concentration of half-maximal effect.

`Cc1cc(N2CCN([C@@H]3CN[C@H](C(=O)N4CCSC4)C3)CC2)n(-c2ccccc2)n1`: the max response was -10.6% in the test with HaCat, -12.3% with KB-3-1 and -22.8% in the test on NIH3T3.

As for `CC1OC(OC2C(O)C(OC3CCC4(C)C(CCC5(C)C4CC=C4C6CC(C)(COC7OC(CO)C(O)C(O)C7O)CC(O)C6(C)CCC45C)C3(C)C)OC(C(=O)O)C2O)C(O)C(O)C1OC1OCC(O)C(O)C1O` (stereo not drawn), the max response in the test on HaCat was -5.35%; in the test with NIH3T3, -0.449%. In addition, the result with KB-3-1 was inactive.

As for `C/C=C/C=C/C(=O)N1CC[C@]23c4ccccc4N[C@H]4N(C)c5cccc6c5[C@@]42CCN([C@H]6C2OC2(C)C)[C@H]13` (stereo partly drawn), the results for the max response with HaCat, in the test on KB-3-1 and with NIH3T3 were -7.02%, 9.01% and 3.9%, respectively.

`Cc1cccc(Oc2cnc(=O)[nH]c2)c1`: the max response in the test on HaCat is -9.89%; with KB-3-1, 3.8%; in the test with NIH3T3 it was -28.2%.

Turning to `CCCCNc1ncc2c(-c3ccc(CN4CCN(C)CC4)cc3)cn(C3CCC(O)CC3)c2n1` (stereo not drawn), the figures for the Potency in the test on HaCat, in the test with KB-3-1 and in the test on NIH3T3 were 920 nM (active), 1.03 µM (active) and 1.3 µM (active), respectively.

Regarding `C[C@@H]1O[C@@H](O[C@@H]2[C@@H](O[C@@H]3O[C@@H](C)[C@H](O[C@@H]4OC[C@H](O)[C@H](O[C@@H]5OC[C@@H](O)[C@H](O)[C@H]5O)[C@H]4O)[C@@H](O[C@@H]4OC[C@](O)(CO)[C@H]4O)[C@H]3O)[C@H](OC(=O)[C@]34CCC(C)(C)C[C@H]3C3=CCC5[C@@]6(C)C[C@H](O)[C@H](O[C@@H]7O[C@H](CO[C@@H]8OC[C@H](O)[C@H](O)[C@H]8O)[C@@H](O)[C@H](O)[C@H]7O)C(C)(C)C6CC[C@@]5(C)[C@]3(C)C[C@H]4O)OC[C@H]2O)[C@H](O)[C@H](O)[C@H]1O` (stereo partly drawn), the values for the max response with HaCat, in the test with KB-3-1 and in the test on NIH3T3 were 0.757%, 9.59% and 0.953%, respectively.

Consider `CC/C=C\CCO[C@@H]1O[C@H](CO)[C@@H](O)[C@H](O)[C@H]1O`, for which the max response with HaCat is -6.57%; in the test with KB-3-1, 3.45%; in the test with NIH3T3 it was -7.98%.

For the molecule `CON(C)C(=O)[C@H](O)[C@H](Cc1ccccc1)NC(=O)c1cc2cc(Cl)ccc2[nH]1`, the results for the max response with HaCat, in the test with KB-3-1 and in the test with NIH3T3 were -24.4%, 5.78% and -9.74%, respectively.

Take `CC1=CC(=O)CC(C)(C)C1/C=C/C(C)O[C@@H]1O[C@H](CO)[C@@H](O)[C@H](O)[C@H]1O[C@@H]1OC[C@](O)(CO)[C@H]1O` (stereo partly drawn): the values for the max response with HaCat, in the test on KB-3-1 and in the test with NIH3T3 were 4.57%, 2.75% and 3.26%, respectively.

On to `C/C=C/C(O)C1OC(=O)CC1Nc1ccc(C(=O)O)cc1` (stereo not drawn), for which the values for the max response in the test on HaCat, with KB-3-1 and in the test on NIH3T3 were -8.27%, 8.51% and 1.46%, respectively.

Turning to `CC(=O)N[C@H]1[C@H](O[C@H]2CC[C@@]3(C)C(CC[C@]4(C)C3CC=C3C5CC(C)(C)CC[C@]5(C(=O)O)[C@H](O)C[C@]34C)C2(C)C)O[C@H](CO[C@@H]2OC[C@H](O)[C@H](O)[C@H]2O[C@@H]2OC[C@@H](O)[C@H](O)[C@H]2O)[C@@H](O)[C@@H]1O` (stereo partly drawn), the results for the max response in the test with HaCat, in the test with KB-3-1 and with NIH3T3 were -6.42%, 4.32% and -13.2%, respectively.

With `C[C@@H]1O[C@@H](O[C@H]2[C@H](O)[C@@H](O)[C@H](OC[C@H]3O[C@@H](OC(=O)[C@]45CCC(C)(C)C[C@H]4C4=CCC6[C@@]7(C)CC[C@H](O[C@@H]8OC[C@H](O)[C@H](O[C@@H]9O[C@H](CO)[C@@H](O)[C@H](O)[C@H]9O)[C@H]8O)[C@@](C)(CO)C7CC[C@@]6(C)[C@]4(C)CC5)[C@H](O)[C@@H](O)[C@@H]3O)O[C@@H]2CO)[C@H](O)[C@H](O)[C@H]1O` (stereo partly drawn), the max response with HaCat was -0.978%; in the test with KB-3-1, 8.88%; with NIH3T3, -6.93%.

In the case of `COc1cccc2cc3c(c(O[C@@H]4O[C@H](CO[C@@H]5O[C@H](CO)[C@@H](O)[C@H](O)[C@H]5O)[C@@H](O)[C@H](O)[C@H]4O)c12)C(C)OC3=O` (stereo partly drawn), the max response with HaCat was -3.49%; with KB-3-1, 9.17%; in the test on NIH3T3, 0.0764%.

For `CC(=O)O[C@@H]1CC(C)=C2[C@H]1[C@H](C)CC[C@H]2/C=C(\C)C(=O)O`, the max response is -15.4% in the test on HaCat, 7.61% in the test on KB-3-1 and -9.33% in the test with NIH3T3.

With `O=C(O[C@H]1[C@@H]2C[C@@H]3OC[C@](O)([C@@H]1Cl)[C@H]2C(O[C@@H]1O[C@H](CO)[C@@H](O)[C@H](O)[C@H]1O)O3)c1ccc(O)c(O)c1` (stereo partly drawn), the figures for the max response in the test on HaCat, in the test with KB-3-1 and in the test with NIH3T3 were -10.7%, 6.86% and 3.52%, respectively.

Take `COc1ccc(CC2NCCc3c2[nH]c2ccc(C)cc32)cc1OC` (stereo not drawn): the max response with HaCat was -6.85%; in the test with KB-3-1, -15.3%; in the test on NIH3T3, -1.6%.
